Measurements published in PubChem BioAssay (Tox21).
Records with an inconclusive call do not appear. Values without a mark were called inactive. Calls follow the shape of the dose curve; as a rule, active = well fitted cell-killing curve with a large enough effect in the repeat runs; inconclusive = weak or mixed curves; inactive = flat fitted curve, though single readings scatter. Where a SMILES comes first, the peptide text is derived from it. [ ]: non-standard residue; d: D form. pGlu = O=C1CC[C@@H](C(=O)O)N1

assay: qHTS assay to identify small molecule antagonists of the estrogen related receptor (ERR) signaling pathway from Tox21 library - cell viability counter screen (AID 1224834); settings: ERR reporter cells viability, CellTiter-Fluor, 17.5 h; series mostly up to 92.4 µM; viability change, negative = cytotoxic: at the top concentration; also: nearly all actives have a fitted effect of over 30% in size
Source text: National Center for Advancing Translational Sciences [NCATS]
NIH Chemical Genomics Center [NCGC]
U.S. Environmental Protection Agency [EPA]
National Institutes of Environmental Health Sciences [NIEHS]
National Toxicology Program [NTP]
U.S. Food and Drug Administration [FDA]
Estrogen related receptors (ERRs), the first orphan nuclear receptors discovered, play an important role in the control of cellular energy metabolism. ERRs are required for high-energy production in response to the environmental challenges. ERR-alpha was also identified as an adverse marker for breast cancer progression; ERR-alpha-positive tumors have a poor prognosis. To screen and to identify environmental compounds that perturb the ERR signaling pathways could provide valuable information for potential therapeutic or preventive measures in the treatment of metabolic disease. To differentiate true ERR antagonists or agonist from cytotoxic substances, the assay is multiplexed with cell viability assay.
Tox21 Assay Protocol Summary:
The ERR cells were dispensed at 2,000 cells/5 ul/well in 1536-well white plates using a Multidrop dispenser. After the assay plates were incubated at a 37 C/5% CO2 incubator for 6 hours, 23 nL of compounds dissolved in DMSO, positive and negative controls or DMSO only was transferred to the assay plate by a pin tool. The plates were incubated at 37 C for 17.5 hours. 1 ul/well of CellTiter-Fluor reagent was added into the assay plates using a Flying Reagent Dispenser. After 30-minute incubation at 37 C/5% CO2, the fluorescence intensity in the plates was measured using a ViewLux plate reader.
% is scaled to controls: 0 for no effect and ±100 for the full control effect.

Row | SMILES | viability change, negative = cytotoxic
1 | CCOc1ccc2nc(S(N)(=O)=O)sc2c1 | 1.34% [at 42.5 µM]
2 | c1ccc(Cc2ccccc2)cc1 | 6.26%
3 | CCCCCC(C)N (stereo not given) | -2.55% [at 42.5 µM]
4 | [K+] | -8.08%
5 | Cc1onc(-c2c(Cl)cccc2Cl)c1C(=O)Cl | 1.96% [at 42.5 µM]
6 | CCOC(=O)C1=NOC(c2ccccc2)(c2ccccc2)C1 | 3.28%
7 | Nc1c2c(nc3c1CCC3)CCCC2 | 2.09% [at 42.5 µM]
8 | CCCCCCCCCCOc1cc2c(=O)c(C(=O)OCC)c[nH]c2cc1OCC | 3.47% [at 8.39 µM]
9 | CCNC(=O)[C@@H]1CCCN1C(=O)[C@H](CCCN=C(N)N)NC(=O)[C@H](CC(C)C)NC(=O)CNC(=O)[C@H](Cc1ccc(O)cc1)NC(=O)[C@H](CO)NC(=O)[C@H](Cc1c[nH]c2ccccc12)NC(=O)[C@H](Cc1cnc[nH]1)NC(=O)[C@@H]1CCC(=O)N1 ([pGlu]HWSYGLRP-NHEt) | 8.59% [at 42.5 µM]
10 | CC1OC1C1CCC2(C)OC2C1 (stereo not given) | 5.67%
11 | CC(C(=O)O)c1cccc(Oc2ccccc2)c1 (stereo not given) | -6.04% [at 42.5 µM]
12 | Cc1ccc(-c2ncc(Cl)cc2-c2ccc(S(C)(=O)=O)cc2)cn1 | 0.186% [at 42.5 µM]
13 | CC(=O)Nc1ccc(OCC(O)CNC(C)C)cc1 (stereo not given) | 2.69% [at 42.5 µM]
14 | CN1CCN(c2cc3c(nn2)Oc2ccccc2N3C)CC1 | 4.08% [at 19 µM]
15 | NC(=O)NC1N=C([O][Al])NC1=O (stereo not given) | 4.83% [at 42.5 µM]
16 | CC(COc1ccccc1)NN (stereo not given) | 3.22% [at 42.5 µM]
17 | CCCCCC(=O)OCCc1ccccc1 | 3.11%
18 | CCOc1c(N2CCOCC2)cnn(C)c1=O | -2.37% [at 42.5 µM]
19 | O=C1CCCCCCCCCCCCCCO1 | 0.627%
20 | C[N+](C)(C)CCCCCCCCCC[N+](C)(C)C | 6.04% [at 42.5 µM]

Row | SMILES | viability change, negative = cytotoxic
21 | CC/C=C\CCOC(C)OCC (stereo not given) | -1.57% [at 42.5 µM]
22 | NCCCC[C@H](N[C@@H](CCc1ccccc1)C(=O)O)C(=O)N1CCC[C@H]1C(=O)O | -2.07% [at 42.5 µM]
23 | Cc1ncc(COP(=O)(O)O)c(C=O)c1O | -1.26% [at 42.5 µM]
24 | CCCCc1ccc2c(n1)[C@@H](c1ccc(OC)cc1C[C@H](C)C(=O)O)[C@H](C(=O)O)[C@H]2c1ccc2c(c1)OCO2 | -1.4%
25 | Cc1ccnc(NS(=O)(=O)c2ccc(N)cc2)n1 | 2.13% [at 42.5 µM]
26 | CCCCCCCCCCCCCCCCCCO | 2.02% [at 42.5 µM]
27 | CNCCO | 7.8%
28 | C[C@@H]1CCC[C@H](C)N1 | 0.251% [at 42.5 µM]
29 | CC1=NN(c2cccc(S(=O)(=O)O)c2)C(=O)C1 | -4.43%
30 | CC(=O)c1ccccc1[N+](=O)[O-] | 5.44%
31 | C=CCCCCCCCCC(=O)OCC | 7.73%
32 | C[N+]12CCC(CC1)C(OC(=O)C(O)(c1ccccc1)c1ccccc1)C2 (stereo not given) | 0.767% [at 42.5 µM]
33 | CC[N+](CC)(CC(=O)Nc1c(C)cccc1C)Cc1ccccc1 (tested in a mixture with another compound) | 6.92% [at 42.5 µM]
34 | CC(C)C1CCC(O)CC1 (stereo not given) | -0.567%
35 | O=S(=O)(O)c1cccc2c(S(=O)(=O)O)cccc12 | 2.62%
36 | C[C@H]1[C@H](NC(=O)/C(=N/OC(C)(C)C(=O)O)c2csc(N)n2)C(=O)N1S(=O)(=O)O (stereo in doubt) | -0.711% [at 42.5 µM]
37 | Cc1nc2ccc(CN(C)c3ccc(C(=O)N[C@@H](CCC(=O)O)C(=O)O)s3)cc2c(=O)[nH]1 | -0.162% [at 42.5 µM]
38 | c1ccc2sc(SN3CCOCC3)nc2c1 | 3.65% [at 42.5 µM]
39 | Clc1cc(Cl)c(Cl)nc1Cl | 2.99%
40 | CC(=O)Oc1cccc(C)c1 | 0.429% [at 42.5 µM]
